The nature of assay [1]: TOX21_TR_RXR_BLA_Agonist_Followup_viability: Viability Assessment in the Tox21 Thyroid Hormone Receptor beta Retinoid X Receptor alpha (RXRa) Agonism Beta-lactamase (BLA) Follow-Up Assay (AID 2283970; active means hit-call score of the fitted dose curve at least 0.9, where 1 is the maximum). The text has this:
GeneBLAzer RXRa-UAS-bla HEK293T assay (RXRa-bla) (ThermoFisherScientific Catalog No. K1697) was run in qHTS 1536 well format as a secondary assay for specificity of response in the TOX21_TR_GH3_LUC_Agonist assay.TOX21_TR_RXR_BLA_Agonist_Followup_viability is a component of the TOX21_TR_RXR_BLA_Agonist_Followup assay. This component measures cell viability using the CellTiter-Glo Luciferase-coupled ATP quantitation.The assay component endpoint TOX21_TR_RXR_BLA_Agonist_Followup_viability was analyzed with bidirectional fitting relation to DMSO as the negative control and baseline of activity. Using a type of viability reporter, loss-of-signal activity can be used to understand changes in viability. […]
Cell Media Required: Growth (90% DMEM/F-12, 10% Fetal Bovine Calf Serum, 100U/ml Penicillin, 100 ug/ml Streptomycin), Assay (10ng/mL sodium selenite, 10 ug/mL humanapo-transferrin, 10 uM ethanolamine, 10 ug/mL insulin, 500 ug/mL bovine serum albumin (BSA))Assay Protocol: RXRa-bla cells were seeded at 2,500/well in 6 uL of the assay medium containing phenol red-free DMEM with 2% charcoal-stripped FBS in 1,536-well black-wall/clear-bottom plates (Greiner Bio-One North America) usinga Multidrop Combi dispenser. […] After 2-h incubation at room temperature, the fluorescence intensity was measured using an Envision plate reader (Perkin Elmer). Data were expressed as the ratio of 460:530 nm.

Assay [2] has as its target Retinoic acid receptor RXR-alpha (Homo sapiens) (UniProt P19793). The experiment in a line: TOX21_TR_RXR_BLA_Antagonist_Followup_ratio: Tox21 Thyroid Hormone Receptor beta Retinoid X Receptor alpha (RXRa) Antagonism Beta-lactamase (BLA) Follow-Up Assay, Ratio (AID 2283972; active means hit-call score of the fitted dose curve at least 0.9, where 1 is the maximum). Put shortly:
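RXRa-UAS-bla HEK293T cells in phenol red-free DMEM with 2% charcoal-stripped FBS; compounds at 11 concentrations in triplicate, 16 h at 37C. LiveBLAzer FRET-B/CCF4-AM substrate 2 h at room temperature; read as 460:530 nm ratio versus DMSO.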

The nature of assay [3]: TOX21_TR_RXR_BLA_Antagonist_Followup_viability: Viability Assessment in the Tox21 Thyroid Hormone Receptor beta Retinoid X Receptor alpha (RXRa) Antagonism Beta-lactamase (BLA) Follow-Up Assay (AID 2283979; active means hit-call score of the fitted dose curve at least 0.9, where 1 is the maximum). Put shortly: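 RXRa-UAS-bla HEK293T cells seeded 2,500/well in phenol red-free DMEM with 2% charcoal-stripped FBS, attached 5 h, then exposed to compounds at 11 concentrations in triplicate for 16 h at 37C/5% CO2. Viability read by CellTiter-Glo ATP luminescence; bidirectional fit versus DMSO.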

A short description of assay [4]: CCTE_Harrill_HTTr_Viability_DMEM_6hr: (Pilot) CCTE's 6-hour Cell Viability Assessment for the High-Throughput Transcriptomics (HTTr) Platform, in MCF-7 cells cultured in DMEM + 10% fetal bovine serum, Harrill Lab (AID 2283973). The text has this: This is a cell-based assay that evaluates cell viability using high content imaging to evaluate membrane integrity using propidium iodide dye exclusion in a 384 well format.One of seven assay components measured from the CCTE_Harrill_HTTr_Viability assay. This was part of a pilot experiment. This is a cell-based assay that evaluates cell viability in MCF-7 cells cultured in DMEM + 10% fetal bovine serum. High content imaging is used to evaluate membrane integrity using propidium iodide dye exclusion. Measurements are taken at 6 hours after chemical dosing in 384-well format.The assay component endpoint CCTE_Harrill_HTTr_Viability_DMEM_6hr was analyzed with bidirectional fitting relation to DMSO as the negative control and baseline of activity. Using a type of viability reporter to understand changes in cytotoxicity, gain-of-signal activity can be used to evaluate membrane integrity using propidium iodide dye exclusion. To generalize the intended target to other relatable targets, this assay endpoint is annotated to cell cycle, where the subfamily is cytotoxicity.
(§1) Chemicals were tested in MCF7 cells in an eight point dilution series with a six hour exposure duration.

Assay [5] can be described thus: CCTE_Harrill_HTTr_Viability_DMEM_12hr: (Pilot) CCTE's 12-hour Cell Viability Assessment for the High-Throughput Transcriptomics (HTTr) Platform, in MCF-7 cells cultured in DMEM + 10% fetal bovine serum, Harrill Lab (AID 2283974). Put shortly: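 MCF-7 cells in DMEM + 10% FBS exposed 12 h to an eight-point dilution series; membrane integrity scored by propidium iodide exclusion with high-content imaging, bidirectional fitting versus DMSO.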

The nature of assay [6]: CCTE_Harrill_HTTr_Viability_DMEM_24hr: (Pilot) CCTE's 24-hour Cell Viability Assessment for the High-Throughput Transcriptomics (HTTr) Platform, in MCF-7 cells cultured in DMEM + 10% fetal bovine serum, Harrill Lab (AID 2283975). Put shortly:
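MCF-7 cells in DMEM with 10% FBS exposed for 24 hours to an eight-point dilution series. Membrane integrity by propidium iodide exclusion with high content imaging; bidirectional fit against DMSO.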

The nature of assay [7]: CCTE_Harrill_HTTr_Viability_PRF_DMEM_6hr: (Pilot) CCTE's 6-hour Cell Viability Assessment for the High-Throughput Transcriptomics (HTTr) Platform, in MCF-7 cells cultured phenol red-free DMEM + 10% charcoal-stripped fetal bovine serum, Harrill Lab (AID 2283976).
Text: This is a cell-based assay that evaluates cell viability using high content imaging to evaluate membrane integrity using propidium iodide dye exclusion in a 384 well format.One of seven assay components measured from the CCTE_Harrill_HTTr_Viability assay. This was part of a pilot experiment. This is a cell-based assay that evaluates cell viability in MCF-7 cells cultured in phenol red-free DMEM + 10% charcoal-stripped fetal bovine serum. High content imaging is used to evaluate membrane integrity using propidium iodide dye exclusion. Measurements are taken at 6 hours after chemical dosing in 384-well format.The assay component endpoint CCTE_Harrill_HTTr_Viability_PRF_DMEM_6hr was analyzed with bidirectional fitting relation to DMSO as the negative control and baseline of activity. Using a type of viability reporter to understand changes in cytotoxicity, gain-of-signal activity can be used to evaluate membrane integrity using propidium iodide dye exclusion. To generalize the intended target to other relatable targets, this assay endpoint is annotated to cell cycle, where the subfamily is cytotoxicity.
as §1

Assay [8] in a line: CCTE_Harrill_HTTr_Viability_PRF_DMEM_12hr: (Pilot) CCTE's 12-hour Cell Viability Assessment for the High-Throughput Transcriptomics (HTTr) Platform, in MCF-7 cells cultured in phenol red-free DMEM + 10% charcoal-stripped fetal bovine serum, Harrill Lab (AID 2283977). Summed up:
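MCF-7 cells in phenol red-free DMEM with 10% charcoal-stripped FBS exposed 12 hours to an eight-point dilution series. Viability assessed by high-content imaging of propidium iodide exclusion; bidirectional fit versus DMSO.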

A short description of assay [9]: CCTE_Harrill_HTTr_Viability_PRF_DMEM_24hr: (Pilot) CCTE's 24-hour Cell Viability Assessment for the High-Throughput Transcriptomics (HTTr) Platform, in MCF-7 cells cultured in phenol red-free DMEM + 10% charcoal-stripped fetal bovine serum, Harrill Lab (AID 2283980). Summed up: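 MCF-7 cells in phenol red-free DMEM with 10% charcoal-stripped FBS, eight-point dilution series, 24 h exposure. Membrane integrity by propidium iodide exclusion with high content imaging; bidirectional fit vs DMSO.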

The nature of assay [10]: CCTE_Harrill_HTTr_Apoptosis_DMEM_6hr: (Pilot) CCTE's 6-hour Apoptosis Assessment for the High-Throughput Transcriptomics (HTTr) Platform, in MCF-7 cells cultured in DMEM + 10% fetal bovine serum, Harrill Lab (AID 2283981). Put shortly:
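Caspase-3/7 activation read by high content imaging with CellEvent Caspase 3/7 Green in MCF-7 cells (DMEM + 10% FBS), 6 h after dosing; eight-point dilution series. Bidirectional fitting relative to DMSO baseline.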

Our source for the outcome and AC50 values is PubChem BioAssay (EPA / NIEHS).

Records with an inconclusive call do not appear. The source made the active and inactive calls. How the source made its calls, unless noted: active means hit-call score of the fitted dose curve at least 0.9, where 1 is the maximum; inactive means score below 0.9.

In general, AC50 refers to the midpoint of the concentration-response curve, whichever way the signal moves.

Sequence of Retinoic acid receptor RXR-alpha (Homo sapiens) (P19793 whole entry, looked up): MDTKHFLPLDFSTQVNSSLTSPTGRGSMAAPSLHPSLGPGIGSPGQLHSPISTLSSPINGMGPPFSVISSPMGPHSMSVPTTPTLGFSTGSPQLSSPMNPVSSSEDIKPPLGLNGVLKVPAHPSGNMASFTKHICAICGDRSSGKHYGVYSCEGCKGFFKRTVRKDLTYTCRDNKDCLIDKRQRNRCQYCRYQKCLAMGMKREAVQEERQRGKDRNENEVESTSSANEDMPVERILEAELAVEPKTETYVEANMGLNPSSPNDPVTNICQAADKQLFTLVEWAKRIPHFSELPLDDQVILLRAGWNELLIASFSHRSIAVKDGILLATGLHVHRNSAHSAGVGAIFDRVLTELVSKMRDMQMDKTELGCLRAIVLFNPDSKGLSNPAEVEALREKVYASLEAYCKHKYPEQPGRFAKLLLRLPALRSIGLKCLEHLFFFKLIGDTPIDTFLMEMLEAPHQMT

Turning to `O=C(O)Cc1cc(I)c(Oc2ccc(O)c(I)c2)c(I)c1`, the result in [1] was inactive.
As for `COc1cc(C(=O)NC2CCN(C)CC2)ccc1Nc1ncc2c(n1)N(C1CCCC1)CC(F)(F)C(=O)N2C`, the outcome in assay [2] was inactive. Further, in [3], the AC50 was 26 µM (active).
For `CC1(C)NC(=O)N(c2ccc([N+](=O)[O-])c(C(F)(F)F)c2)C1=O`, the result in assay [4], in assay [5], in assay [6], in [7], in assay [8] and in assay [9] was inactive. Further, the outcome in [10] was inactive.
